TDP1 block – TDP1 (human) enzyme inhibition; Q9NUW8; recombinant TDP1, AlphaScreen DNA substrate cleavage; Potency, µM (series often up to 130 µM), without a hit: at the top dose activity change, negative = inhibition, usual class: inhibitors; 0.28% of 350,000 active; AID 485290; also: potency is read from the fitted curve at half-maximal effect; nearly all actives have a fitted effect of over 40% in size
Target sequence (Q9NUW8 whole entry, looked up): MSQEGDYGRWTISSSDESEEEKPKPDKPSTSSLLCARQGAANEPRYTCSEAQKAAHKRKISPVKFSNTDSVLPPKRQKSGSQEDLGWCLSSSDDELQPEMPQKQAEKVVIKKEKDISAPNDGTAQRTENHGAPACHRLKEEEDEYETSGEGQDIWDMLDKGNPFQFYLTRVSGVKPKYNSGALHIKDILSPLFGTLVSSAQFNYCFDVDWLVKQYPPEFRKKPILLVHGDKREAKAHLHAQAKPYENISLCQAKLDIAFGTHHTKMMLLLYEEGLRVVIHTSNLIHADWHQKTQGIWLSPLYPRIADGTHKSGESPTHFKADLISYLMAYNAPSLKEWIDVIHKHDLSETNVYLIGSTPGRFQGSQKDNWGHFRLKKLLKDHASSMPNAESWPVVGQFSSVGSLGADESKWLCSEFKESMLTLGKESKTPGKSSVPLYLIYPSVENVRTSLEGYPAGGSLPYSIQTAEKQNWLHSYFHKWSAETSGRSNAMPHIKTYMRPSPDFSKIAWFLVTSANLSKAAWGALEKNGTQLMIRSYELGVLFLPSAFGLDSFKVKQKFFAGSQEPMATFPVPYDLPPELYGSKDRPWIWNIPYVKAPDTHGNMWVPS
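Compounds were preincubated with Tdp1 (1 nM final) for 15 min at room temperature before substrate (15 nM final) started a 5 min reaction; beads (10 ug/ml final) were then added for 10 min before AlphaScreen detection.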
IL1B secr inh – inflammasome signaling inhibition, IL-1 beta readout; THP-1 LPS/ATP IL-1B secretion, AlphaLISA, 16 h; stronger effect = lower value; activity change, % at 57.5 µM; 4.7% of 360,000 active; AID 743279; in the data active = activity change below about -50%; inconclusive = mostly about -30% to -49%
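Secreted IL-1B measured by AlphaLISA bead assay after 16 h compound exposure of THP-1 cells; compounds (final up to 57.5 uM) added 1 h before LPS (250 ng/mL) and ATP (1.25 mM) stimulation; lower signal means less secretion.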
ELG1 DNA repair – ELG1-dependent DNA repair inhibition | 2.3% of 330,000 active | HEK293T ELG1-luciferase reporter, luminescence, 16 h; DNA damage induced by 5-fluorouridine | Potency, µM (highest dose often 46.1 µM), without a hit: at the highest dose activity change, negative = inhibition, actives largely listed as inhibitors; also: potency is read from the fitted curve at half-maximal effect; nearly all actives have a fitted effect of over 55% in size
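Luminescence from the luciferase reporter, measured 30 min after ONE-Glo reagent at room temperature, was the read-out. Beforehand, 2,000 cells per well were exposed for 16 hr at 37 °C to 5-fluorouridine together with compound or vehicle.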
Giardia killer – kills Giardia lamblia; Giardia lamblia trophozoite viability; activity change, % at 7.66 µM, hits read low; 0.15% of 340,000 active; in the data active = activity change below about -80%; inconclusive = between about -30% and that limit;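 also: parasites exposed to compound for two days anaerobically before the ATP read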
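Trophozoite viability was measured as ATP-dependent luminescence, read 15-30 min after reagent addition. Before that, parasites at 100 cells/well were exposed to compounds for 48 h, anaerobically, at 37 deg C.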
DT40 TDP1 CPT – DT40-hTDP1 cell growth loss with CPT; chicken DT40 Tdp1-/-;hTDP1 cells + 20 nM CPT, ATP luminescence, 48 h; Potency, µM (top dose mostly 46.2 µM), inactives show at the top dose activity change, negative = growth inhibition, usual class: inhibitors; 12% of 420,000 active; AID 686979; also: potency is read from the fitted curve at half-maximal effect; nearly all actives have a fitted effect of over 55% in size
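Chicken DT40 Tdp1-/- cells stably complemented with human TDP1 were seeded at 400 cells/well in medium containing 20 nM camptothecin, exposed to pin-transferred compounds, and grown at 37 °C for at least 48 hr. Viability was read as ATP luminescence.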
TDP1 cell noCPT – qHTS for Inhibitors of human tyrosyl-DNA phosphodiesterase 1 (TDP1): qHTS in cells in absence of CPT; AID 686978, 2013; Potency, µM (doses to about 46.2 µM), for the others: at the top dose activity change, negative = growth inhibition, actives largely listed as inhibitors; DT40 Tdp1-/- hTDP1 cells, no CPT, ATP luminescence, 48 h; 15% of 420,000 active; also: potency is read from the fitted curve at half-maximal effect; nearly all actives have a fitted effect of over 55% in size
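Readout: luminescence from CellTiter-Glo after 30 min in the dark at RT. Cells: DT40 Tdp1-/- with stable hTDP1, 400/well. Exposure: compounds alone, ≥48 hr, 37 °C.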
* hit, by the source's call; ? = inconclusive; · = not tested or not shown; [ ] = another dose, or the depositor's remark. In the library only some 19% were active in any assay of this set; here they are far more common. Unless noted, calls follow the shape of the dose curve; as a rule, active = well fitted curve in the direction sought with a large enough effect; inconclusive = small, poorly fitted or top-dose-only effect, or another doubt; inactive = no such curve, though single readings can be large; an effect the other way counts as inactive or inconclusive. % is scaled to controls: 0 for no effect and ±100 for the full control effect.

SMILES	TDP1 block	IL1B secr inh	ELG1 DNA repair	Giardia killer	DT40 TDP1 CPT	TDP1 cell noCPT
CC(=O)Oc1ccc(/C=C2/Oc3ccccc3C2=O)cc1	3%	?	?	4	-1%	-22%
CN(C)c1ccc(Cn2ccc3ccccc32)cc1	·	·	·	·	-30%	22µM*
Cc1c(Cl)c([N+](=O)[O-])nn1CC(=O)NC(C)C1CC2CCC1C2 (stereo not given)	2%	-10	1%	4	-13%	?
O=C1CN(C(=O)c2ccc(Cl)c(S(=O)(=O)N3CCc4ccccc43)c2)c2ccccc2N1	·	2	?	-5	16µM*	21µM*
CCOc1cccc(=O)c2c(C)n(CC(=O)c3ccccc3)c(C)c12	9%	-59*	?	-13	?	?
COc1ccccc1NC(=O)Cn1c(SCC(=O)NCc2ccccc2)nc2ccccc21	4%	·	·	·	-12%	?
Cc1nc(N2CCN(c3ccccn3)CC2)c2c(C)c(C(=O)Nc3c(F)cc(F)cc3Br)sc2n1	5%	-24	23µM*	-7	16µM*	13µM*
CC(=O)N1c2ccc(S(=O)(=O)NCC3CCC(C(=O)Nc4ccc(F)cc4)CC3)cc2CC1C (stereo not given)	-13%	·	·	·	16µM*	16µM*
COc1cccc(-c2cnc3c(NC(C)=O)cc(-c4cccc(C(=O)NCCN(C)C)c4)cn23)c1	·	-27	·	·	?	18µM*
Cc1nn(C)cc1C(C)NC(=O)c1cc(COc2cccc3cnccc23)on1 (stereo not given)	3%	-13	18µM*	3	10µM*	?
CCOC(=O)N1CCN(C(=O)C[C@@H]2C[C@@]3(C(=O)OCC)CCCC=C3N(CCC3=CCCCC3)C2=O)CC1	·	-14	·	·	?	16µM*
CCC(C(=O)Nc1cccc(C#N)c1)n1nc(-c2ccccc2)ccc1=O (stereo not given)	0%	·	·	·	?	?
CC(C)C(O)P(=O)(OCc1ccccc1)c1ccc(N(C)C)cc1 (stereo not given)	2%	-10	16%	4	-11%	-9%
O=[N+]([O-])c1ccc(NC(=S)NCCc2ccc(F)cc2)cc1	4%	-23	?	3	16µM*	16µM*
O=S(=O)(c1ccccc1)N1CCC2(CCCN(Cc3cc(C(F)(F)F)cc(C(F)(F)F)c3)C2)CC1	·	·	·	·	-1%	?
Cc1ccc(CNC(=O)Cn2cc(C(=O)c3ccc(Cl)cc3)c(=O)c3ccc(C)nc32)cc1	2%	·	·	·	16µM*	16µM*
COCCNc1nc(C)cc(-c2cc(C(=O)NCc3ccccc3)on2)n1	5%	-1	14%	8	-20%	2%
COn1c(C)c(C(C)=O)c2c3nonc3ccc21	3%	-24	21µM*	-7	-1%	-19%
O=C(NCc1ccccc1)NC(=O)c1ccncc1	-2%	0	-1%	-5	-6%	-25%
CCCCCCCCCC[n+]1cccc(C(=O)N(CC)CC)c1	4%	-23	-19%	-3	8.2µM*	2.9µM*
CC(C)CC(=O)Nc1ccc(-c2nc3ccccc3c(=O)[nH]2)cc1	0%	3	?	-30	-1%	-24%
O=C(c1cccc(F)c1)N1CCCN(C(=O)c2cccc(F)c2)CC1	3%	-5	1%	3	4%	-4%
COc1cc(/C=C2/C(=N)N3C=CSC3=NC2=O)ccc1OCCCOc1ccccc1C	10%	8	?	-9	?	?
Cc1ccc(C)c(NC(=O)CSc2nccn2-c2cccc(C)c2C)c1	7%	·	·	·	18µM*	21µM*
O=C(Nc1cccc(-c2ccc(N3CCOCC3)nn2)c1)c1cccc(Cl)c1	·	11	·	·	-21%	21µM*
SMILES	TDP1 block	IL1B secr inh	ELG1 DNA repair	Giardia killer	DT40 TDP1 CPT	TDP1 cell noCPT
NNC(=O)c1oc2nc(-c3ccccc3)cc(-c3ccccc3)c2c1N	·	24	16µM*	16	-22%	?
O=c1cc[nH]c2c1ccc1cccnc12	0%	15	?	-6	?	?
Cc1c(C(=O)NC2CCCC2)oc2ccccc12	-2%	-4	?	-15	-16%	14%
COc1cccc(-c2cc3nc(-c4ccccc4)cc(N4CCC5(CC4)OCCO5)n3n2)c1	?	?	?	5	?	21µM*
Cc1ccc(-c2noc(CCC(=O)NCCCN3CCN(c4cccc(Cl)c4)CC3)n2)cc1	4%	-67*	?	5	12µM*	8.2µM*
Cn1c(-c2ccc(F)cc2)cnc1NCc1cccc(F)c1	6%	-12	21%	-3	?	18µM*
COc1cccc(-c2noc(C3CCCN(C(=O)c4cccc(F)c4)C3)n2)c1 (stereo not given)	·	20	-28%	-20	?	?
CCOC(=O)C1CCN(Cc2nc3ccccc3c(=O)n2-c2ccc(OCC)cc2)CC1	7%	-19	?	17	?	?
Clc1ccc(CN2C3=NCCCN3c3ccccc32)cc1	8%	-29	?	-8	26µM*	21µM*
CCCn1cnc2cc(NCc3ccc(OC)cc3OC)ccc21	7%	·	·	·	16µM*	23µM*
CCOc1ccc2nc(N3CCCC(C(=O)Nc4ccc(Br)c(C)c4)C3)sc2c1 (stereo not given)	2%	·	·	·	?	?
CC(=O)c1ccc(NC(=S)Nc2ccc3cn[nH]c3c2)cc1	3%	-73*	17%	18	?	?
COc1ccc(C(=O)Nc2sc3c(c2C#N)CCN(C(C)=O)C3)cc1	6%	-25	-8%	-3	3.3µM*	4.1µM*
Cc1ccc(Nc2nc(CSc3nnnn3-c3ccccc3)cs2)cc1	7%	23	·	-10	?	18µM*
Cc1cc(NCCCCCCCNc2cc(C)nc3cc([N+](=O)[O-])ccc23)c2ccc([N+](=O)[O-])cc2n1	·	-103*	·	3	1.6µM*	1.3µM*
COc1ccc(C#Cc2c(C=O)n(C)c3ccccc23)cc1	·	28	25%	-5	?	?
Cc1ccc(S(=O)(=O)N2CCCC(C(=O)N(Cc3cccs3)C3CC3)C2)cc1 (stereo not given)	2%	-9	?	20	13µM*	13µM*
CCOc1ccc(NC(=O)CSc2nc(=O)n(CCN3CCOCC3)c3c2CCCC3)cc1	·	-1	-3%	7	-3%	7%
CN(C)c1ccc(CNc2ccc3c(c2)ncn3C(C)(C)C)cc1	·	-24	0%	20	-92%	-27%

Screening data: PubChem BioAssay, National Center for Advancing Translational Sciences (NCATS)
